High-throughput results as filed in PubChem.
D3 ag: qHTS of D3 Dopamine Receptor Agonist: qHTS; max activation, %; D3R DiscoveRx beta-arrestin cells, luminescence, 90 min; hit rate 0.58% among 410,000; AID 652048, 2013; in the data active = max activation above about 30%; note: 0% is about no effect
Target sequence (P35462 whole entry, looked up): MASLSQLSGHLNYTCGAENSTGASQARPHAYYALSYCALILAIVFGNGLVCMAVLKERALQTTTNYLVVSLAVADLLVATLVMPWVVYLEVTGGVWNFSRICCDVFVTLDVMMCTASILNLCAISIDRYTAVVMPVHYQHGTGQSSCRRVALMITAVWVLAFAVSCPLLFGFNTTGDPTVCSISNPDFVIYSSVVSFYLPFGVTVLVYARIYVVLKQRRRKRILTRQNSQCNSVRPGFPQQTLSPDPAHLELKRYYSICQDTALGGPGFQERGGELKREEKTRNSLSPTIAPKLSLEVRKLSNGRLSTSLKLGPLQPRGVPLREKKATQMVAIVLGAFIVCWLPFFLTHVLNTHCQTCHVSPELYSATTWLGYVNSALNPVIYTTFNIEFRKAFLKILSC
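Agonist-mode cell screen: cells plated at 1500/well and incubated overnight at 37 °C, then exposed to library compounds for 90 min at 37 °C. Detection reagent was added for 30–60 min at room temperature, and luminescence was read.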
D1 PAM: Potentiators of Human D1 Dopamine Receptor: qHTS | D(1A) dopamine receptor (Homo sapiens), P21728 | potentiation, % at 10 µM | hit rate 0.036% among 360,000 | HEK293 TREx D1 cells, calcium flux, dopamine EC20 potentiation; in the data active = potentiation above about 30%; note: 0% is about no effect
DRD3 antagonist: qHTS of D3 Dopamine Receptor Antagonist: qHTS; D(3) dopamine receptor (Homo sapiens), P35462; D3R cells, DiscoveRx beta-arrestin luminescence, antagonist mode; active compounds read low; max response, negative = inhibition, %; hit rate 2.5% among 360,000; AID 652054, 2013; in the data active = max response below about -50%; inconclusive = no clear call, values can overlap the other calls; note: % is set by controls: 0 for no effect and ±100 for the full control effect
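Cells expressing the human receptor were seeded at 1500 cells/well, incubated overnight at 37 degrees C in 5% CO2, then exposed to library compounds with dopamine controls for 90 minutes at 37 degrees C before luminescent detection.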
D1 antagonist: Antagonist of Human D 1 Dopamine Receptor: qHTS. hit rate 3.2% among 360,000. HEK293 TREx D1 cells, calcium flux, dopamine EC80; active compounds read low. D(1A) dopamine receptor (Homo sapiens), P21728. AID 504652, 2011. activity change, negative = inhibition, % at 10 µM; in the data active = activity change below about -30%; note: % is set by controls: 0 for no effect and ±100 for the full control effect
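Kinetic fluorescence of a calcium dye serves as the read-out. D1-expressing Hek293 Trex cells, induced overnight at 30 C, are exposed to compound for 180 s before an EC80 dopamine addition, then read 180 s further.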
D1 ag: Allosteric Agonists of the Human D1 Dopamine Receptor: qHTS | activation, % at 2 µM | hit rate 1% among 360,000 | D(1A) dopamine receptor (Homo sapiens), P21728 | HEK293 T-REx D1 cells, calcium flux, agonist mode; in the data active = activation above about 30%; note: 0% is about no effect
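Tetracycline-induced HEK293 TREx D1 cells, force-coupled to calcium signalling, were dye-loaded with a no-wash calcium kit. Compound was pin-added after a 10 s baseline. Fluorescence was read kinetically at 1 cycle/s for 180 s, with calcium rises flagged as agonism.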
* hit, by the source's call; ? = inconclusive; . = not tested or not shown. Compounds with a hit are over-represented: about 6.1% of the library has one in this group of screens.

SMILES	D3 ag	D1 PAM	DRD3 antagonist	D1 antagonist	D1 ag
Cc1cccc(N2C(=O)c3cccc4c(N(C)CCO)ccc(c34)C2=O)c1	-9	0	-9	-3	200*
COc1ccc(-n2nnnc2SCC(=O)NCCc2ccccc2)cc1	5	-5	.	6	-1
COc1cc(Nc2cc(C)nc3ncnn23)cc(OC)c1OC	-1	-14	-13	-31*	0
CCCc1nc2c3ccccc3ccn2c1Cc1ccc(OC)cc1C	-11	.	-16	.	.
Cn1c(=O)c2c(nc(SCC(=O)NCc3ccc4c(c3)OCO4)n2Cc2ccc(F)cc2)n(C)c1=O	-1	-22	-10	-37*	0
Nn1cnc2scc(-c3ccco3)c2c1=O	3	-14	-8	-8	0
CCNc1nc(NCC)nc(-n2nc(C)cc2C)n1	-10	1	-13	2	-1
CC(=O)Nc1ccccc1OCCCN1CCC(C(O)(c2ccccc2)c2ccccc2)CC1	-14	.	-70*	.	.
CC(=O)c1cc(F)c(N2CCN(C(=O)c3ccco3)CC2)cc1C	5	-6	33	-32*	22
c1ccc2c(c1)ncn2CCN1CCCCC1	1	-16	-15	-71*	3
Cc1ccc(Cn2ncc3c4sc(C)cc4n(C)c3c2=O)cc1	.	-7	.	-9	1
CC(NC(=O)CN1CCN(c2cccc(Cl)c2)CC1)c1ccccc1 (centres undefined)	11	2	?	7	4
O=C(c1ccc2ccccc2c1)N1CCN(Cc2ccccc2)CC1	-18	-8	-86*	-18	0
Cc1ccc2c(CC(=O)N(Cc3cccc(Cl)c3)C3CCS(=O)(=O)C3)coc2c1 (centres undefined)	0	-1	.	2	4
Cc1cccc(C(=O)NC2CC3CCCC(C2)N3Cc2ccccc2)c1 (centres undefined)	-30	-12	-112*	-30*	1
Cc1ccc(-c2c(C)n3c4c(=O)n(C)c(=O)n(C)c4nc3n2CCO)cc1	46*	-1	.	-11	8
COc1cc(C)c(/C=C(\C#N)C(=O)Nc2ccc(C)cc2)cc1C(C)C	-43	-2	?	-10	7
Cn1c(=O)n(C)c2cc(NS(=O)(=O)c3ccc(F)cc3)c(NCc3ccccc3)cc21	2	1	.	-7	0
Cc1ccc(NC(=O)C(CC(C)C)NS(=O)(=O)c2ccc3c(c2)oc(=O)n3C)c(C)c1 (centres undefined)	-10	-3	.	-2	3
COc1ccc(N/N=C(/N=Nc2nc(C)cc(=O)[nH]2)c2ccccc2)cc1	-6	-2	-57*	-3	0
Cc1oc(-c2ccccc2F)nc1CS(=O)(=O)CC(=O)NCCCN1CCc2ccccc2C1	-13	-1	-77*	-13	4
COc1ccccc1-c1cc(C(=O)N/N=C/c2ccoc2)c2ccccc2n1	-8	0	-51*	-3	8
COC(=O)NNC(=O)c1ccccc1OC	2	-5	-9	-7	1
Cc1cc(OCc2cc(C(=O)N(C)CCOc3ccccc3)no2)cc(C)c1Cl	1	-7	11	-4	37*
Cc1cccc(N2CCN(C(=O)/C=C/c3cccs3)CC2)c1C	43*	-7	3	-42*	8
SMILES	D3 ag	D1 PAM	DRD3 antagonist	D1 antagonist	D1 ag
COc1cc2c(cc1NC(=O)C(C)N1CCN(S(=O)(=O)c3ccc(C)c(C)c3)CC1)oc1ccccc12 (centres undefined)	31*	2	-21	5	0
CCN(CC)CCNc1ccc(CO)c2sc3ccccc3c(=O)c12	-48	1	-63*	27	2
CCCCC1CCC(C(=O)N(CC(C)C)c2c(N)n(Cc3ccccc3)c(=O)[nH]c2=O)CC1 (centres undefined)	1	-13	15	-12	3
Cc1ccc(O)c(-c2[nH]ncc2C(=O)c2ccc(Cl)cc2)c1	-11	-8	-25	-34*	12
CCSc1nnc(SCC(=O)Nc2cc(C)on2)s1	4	.	-3	.	.
CCc1ccc(NC(=O)Nc2cccc(OC)c2)cc1	-10	-1	2	-31*	9
CC1(C)Cc2ccccc2-c2nnc(-c3ccco3)n21	-6	-3	-52*	0	0
CCCCOC(=O)c1ccc(Nc2nc3ccc(C(=O)c4ccccc4)cc3n3cnnc23)cc1	-4	1	.	23	-1
